Screening data: PubChem BioAssay, National Center for Advancing Translational Sciences (NCATS)
Hits are enriched below; roughly 2.7% of the tested compounds scored in any of these assays.
A549 viability: kills or reduces viability of A549 cells in Nrf2 counter-screen | A549 ARE-Fluc cells, CellTiter-Fluor viability, 18-24 h | Potency, µM (doses to about 46 µM), usual class: inhibitors | hit rate 0.16% among 390,000 | AID 504648
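A549 ARE_Fluc cells in 5% FBS OPTI-MEM were exposed to compounds in concentration-response for 18-24 h at 37 deg C. Viability was read by CellTiter-Fluor fluorescence (Ex 405/Em 525) after 30 min, before the luciferase read.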
Nrf2 block: inhibitors of Nrf2 signaling; A549 ARE-Fluc reporter, luciferase luminescence, 18-24 h; Potency, µM (titrated, usually from 46 µM), actives largely listed as inhibitors; hit rate 2.1% among 360,000; also: nearly all actives have a fitted effect of over 60% in size
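A549 ARE_Fluc cells, 5000/well, 5% FBS OPTI-MEM; compounds in dose-response, 18-24 h at 37 °C/5% CO2; CellTiter-Fluor viability read (Ex 405/Em 525), then BugLite luciferase luminescence = Nrf2 activity.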
IDH1 R132H inh: inhibitors of human mutant IDH1 R132H; IDH1-R132H enzyme, NADPH consumption, diaphorase/resazurin fluorescence; O75874; Potency, µM (titrated, usually from 76.6 µM), actives largely listed as inhibitors; AID 602179; hit rate 0.093% among 390,000; also: nearly all actives have a fitted effect of over 65% in size
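IDH1-R132H (0.5 ug/mL) preincubated 30 min with compound, then NADPH (0.016 mM) and alpha-KG (2 mM) added; 80 min at RT, pH 7.5. Remaining NADPH coupled via diaphorase/resazurin to fluorescence (540/590 nm); concentration-response curves normalized to no-enzyme control.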
Nrf2 activator: activators of Nrf2 (ARE) signaling. hit rate 0.31% among 410,000. AID 624171. AREc32 ARE-luciferase reporter (MCF7-derived line), luminescence, 24 h. Potency, µM (highest dose often 46.1 µM), hits mostly activators; also: nearly all actives have a fitted effect of over 65% in size
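Reporter line AREc32 (ARE-Fluc), seeded overnight in OPTI-MEM with 5% FBS; compound pin-transferred, 24 hr at 37 deg C, 5% CO2; luminescent read-out.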
LDHA inh: blocks human lactate dehydrogenase A; purified LDHA, NADH/diaphorase-resazurin fluorescence; active compounds read low; activity change, % (values are at about 110 or 230 µM); hit rate 0.15% among 480,000; P00338; in the data active = activity change below about -30%; inconclusive = mostly about -25% to -30%
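LDH5 2 nM; NADH 0.06 mM, pyruvate 0.2 mM; 200 mM Tris pH 7.4, EDTA, Tween-20; 5 min RT. Detection: diaphorase 0.133 mg/mL + resazurin 37 µM, fluorescence ex540/em590 at 0 and 20 min; normalized to enzyme-free and DMSO wells.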
12-LOX inh: ALOX12 (human) lipoxygenase inhibition | Potency, µM (doses to about 108 µM), most hits filed as inhibitors | hit rate 1.1% among 580,000 | purified 12hLO, xylenol orange hydroperoxide absorbance
Target sequence (P18054 whole entry, looked up): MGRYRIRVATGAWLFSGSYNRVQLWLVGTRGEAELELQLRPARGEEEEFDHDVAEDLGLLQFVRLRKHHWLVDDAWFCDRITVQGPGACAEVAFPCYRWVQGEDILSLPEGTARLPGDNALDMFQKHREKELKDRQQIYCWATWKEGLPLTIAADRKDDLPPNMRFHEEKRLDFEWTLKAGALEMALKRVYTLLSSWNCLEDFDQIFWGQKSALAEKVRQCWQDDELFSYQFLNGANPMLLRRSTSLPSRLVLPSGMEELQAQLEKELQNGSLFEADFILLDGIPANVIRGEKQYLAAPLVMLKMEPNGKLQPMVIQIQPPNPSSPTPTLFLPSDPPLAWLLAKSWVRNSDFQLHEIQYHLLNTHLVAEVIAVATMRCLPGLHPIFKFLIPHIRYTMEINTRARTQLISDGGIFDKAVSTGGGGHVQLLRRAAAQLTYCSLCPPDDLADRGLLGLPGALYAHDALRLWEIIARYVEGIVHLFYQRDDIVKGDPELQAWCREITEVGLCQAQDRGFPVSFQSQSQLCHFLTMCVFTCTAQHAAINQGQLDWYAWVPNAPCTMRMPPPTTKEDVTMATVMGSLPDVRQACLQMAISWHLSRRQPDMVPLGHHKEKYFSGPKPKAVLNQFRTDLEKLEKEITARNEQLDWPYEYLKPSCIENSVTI
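Hydroperoxide product was detected by ferrous iron/xylenol orange as the 573 to 405 nm absorbance ratio. Arachidonic acid at 40 uM (final) was turned over for 30 min at room temperature by 150 nM human 12hLO, pH 7.0 Hepes buffer, after 15 min compound preincubation.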
Hits are given with their value; - = inactive; ? = inconclusive; . = no result shown; ! = not active in a repeat. Unless noted, calls follow the shape of the dose curve; as a rule, active = well fitted curve in the direction sought with a large enough effect; inconclusive = small, poorly fitted or top-dose-only effect, or another doubt; inactive = no such curve, though single readings can be large; an effect the other way counts as inactive or inconclusive.

SMILES | A549 viability | Nrf2 block | IDH1 R132H inh | Nrf2 activator | LDHA inh | 12-LOX inh
CCCCCC(=O)N1C[C@@H](n2cc(-c3ccc(F)cc3)nn2)[C@H](O)C[C@@H]1c1ccc(C)cc1 | . | . | - | - | -34.1 | -
Cc1cccc(NC(=O)c2ccc(S(=O)(=O)N3CCCCC3)cc2)n1 | - | ? | - | - | - | -
Cc1cccc(Nc2nc3ccccc3n3c(N)nnc23)c1 | - | - | . | - | - | -
Cc1ccc([C@H]2Nc3ccc(S(=O)(=O)Nc4cccc(Cl)c4C)cc3[C@H]3C=CC[C@H]32)cc1 | - | ? | - | - | - | 40µM
CCOC(=O)c1sc(NC(=O)c2cccc(S(=O)(=O)N3CCN(C)CC3)c2)cc1C | - | - | - | - | - | 45µM
O=S(=O)(Nc1nc2ccccc2nc1Nc1ccc(C(F)(F)F)cc1)c1ccccc1 | . | . | . | . | - | -
Cc1cc2c(cc(C(=O)OC(C(=O)NC3CCCCC3)C(C)C)n2C)o1 (stereo not given) | - | 20.6µM | - | - | - | -
C/C(=N\NC(=O)C1CCCN(S(=O)(=O)c2ccccc2)C1)c1ccccn1 (stereo not given) | ? | 12µM | - | - | - | -
CCSc1cc(C)nc2c(-c3ccccc3)cnn12 | - | ? | - | 16µM | - | -
CCNc1c(NC(=O)NCc2ccc(C)cc2)c(=O)oc2ccccc12 | . | . | . | . | - | ?
CCOC(=O)N1CCN(C(=O)c2ccc(Cl)c(S(=O)(=O)N3CCOCC3)c2)CC1 | - | - | - | - | - | -
C/C(=N/Nc1ccc2ccccc2c1)c1ccccc1 | . | . | . | . | - | 2µM
CCC(C)(C)c1ccc2c(C(=O)N3C[C@H](N)C[C@H]3C(=O)NC)csc2c1 | . | . | . | . | . | 13µM
CCOc1cccc(C2c3c(-c4cc(C)cc(C)c4O)n[nH]c3C(=O)N2Cc2cccnc2)c1 (stereo not given) | . | . | . | . | - | -
COc1ccc(C(=O)C[n+]2ccc(Cl)c3ccc(Cl)cc32)cc1 | . | . | . | . | -60 | .
O=c1c(-c2ccco2)[n+]([O-])c2ccccc2n1OCc1ccccc1 | - | - | - | 3.2µM | - | 40µM
O=C(Nc1ccc(OC(F)(F)F)cc1)Nc1cccc([N+](=O)[O-])c1 | ? | 21µM | - | - | - | ?
CCCCCCn1c(N2CCN(c3ccccc3)CC2)nc2c1c(=O)n(C)c(=O)n2C | ? | 23µM | - | - | - | -
Cc1ccc(N)c(O)c1 | . | . | . | . | - | ?
CC(=O)N1CCc2cc(S(=O)(=O)CCC(=O)N3CCN(c4cccc(C)c4C)CC3)ccc21 | - | ? | - | - | - | -
COc1ccc(CNC(=O)CSc2ccc(Br)cc2)cc1OC | - | 23µM | - | - | - | -
CC(C)CCn1c(SCC(=O)c2ccccc2)nc2c1c(=O)n(C)c(=O)n2C | . | . | . | . | - | 17.8µM
N#Cc1cc2c([nH]c1=O)CCCC2 | - | - | - | - | - | -
Cc1cccc(-n2ncc(C(=O)NCc3ccc4c(c3)OCO4)c2C2CCN(C(=O)OC(C)(C)C)CC2)c1 | - | 16.4µM | - | - | - | -
COc1ccc(C(NC(=O)/C=C/c2ccco2)c2ccc(OC)cc2)cc1 | - | - | - | - | - | 45µM
SMILES | A549 viability | Nrf2 block | IDH1 R132H inh | Nrf2 activator | LDHA inh | 12-LOX inh
CCOc1ccc(NC(=O)C[n+]2ccc(N(C)C)cc2)cc1 | - | ? | - | - | - | -
Cc1ccc2c(c1)C(C)CC(C)(C)N2C(=O)CN1CCN(C)CC1 (stereo not given) | - | - | - | - | -40.0 | -
Cc1nc(CN2CCN(CCOc3ccc(Cl)cc3)CC2)no1 | . | . | . | . | -32.0 | -
O=C(N/N=C/c1cccc2ccccc12)c1cccnc1 | - | - | - | - | - | 11.2µM
Cc1cc(Nc2cccc(C(F)(F)F)c2)nc2ccc(NC(=O)c3cccc(Cl)c3)cc12 | 18.4µM | 25.9µM | - | - | - | -
COc1ccccc1Nc1nc(-c2ccc3c(c2)CC(C)N3S(C)(=O)=O)cs1 (stereo not given) | . | . | . | . | - | 39.8µM
Oc1ccc(N2CCN(c3ncnc4sc5c(c34)CCC5)CC2)cc1 | - | 15µM | - | - | - | ?
COc1ccc(C(=O)COC(=O)CCc2ccc(-c3ccccc3)o2)cc1 | . | . | . | . | - | 7.9µM
CC1CCCN(S(=O)(=O)c2ccc(NC(=O)c3cc(=O)c4cc(Cl)ccc4o3)cc2)C1 (stereo not given) | . | . | . | . | - | ?
Cc1ccc(C)n1C1C(=O)N(Cc2ccc(C(C)C)cc2)c2ccc(F)cc21 (stereo not given) | . | . | . | . | . | 35µM
Cc1ccc(S(=O)(=O)N2CCCCC2)cc1NC(=O)Cc1cccs1 | - | - | - | - | - | -
COc1cccc(CNc2ncc(-c3ccc(Br)cc3)n2C)c1 | - | . | - | - | - | 8.91µM
O=C1c2c(nc(COc3cc(F)cc(F)c3)n2Cc2ccccc2)NCCN1Cc1ccccc1F | . | . | . | . | . | -
CCNc1ccc(S(=O)(=O)N(CC)CC)cc1NC(=O)Cc1ccccc1F | . | . | . | . | - | ?
CCCn1c(N)c(N2CCOCC2)c(=O)n(CC(=O)Nc2ccc(C)cc2)c1=O | . | . | . | . | - | ?
CC(=O)Nc1cccc(NC(=O)COC(=O)c2cc3ccccc3[nH]2)c1 | . | . | . | . | - | ?
C/C(=C\c1cccc(F)c1)C1Nc2cccc3cccc(c23)N1 | . | . | . | . | - | .
C/C(=C\C(=O)NCCN1CCOCC1)CCc1ccccc1 | . | . | . | . | - | -
CN1CCC2(CC1)C1CN(C)CC=C1C(C#N)=C(N)C2(C#N)C#N (stereo not given) | 16.4µM! | - | - | - | - | -
Cn1nc(C(F)(F)F)c(/C=N/OC(=O)c2ccccc2)c1Cl | - | - | - | - | - | -
O=S(=O)(Nc1cc2nc3ccccc3nc2n1Cc1ccccc1)c1ccc(Cl)cc1 | ? | ? | - | - | - | 45µM
Cc1ccc(OC2(C(=O)NC(C)c3cn4ncsc4n3)CCNCC2)cc1 (stereo not given) | . | . | . | . | . | 14µM
COc1ccccc1C(=O)Nc1ccc(S(=O)(=O)N2CCCCC2c2cccnc2)cc1 (stereo not given) | - | 16.4µM | - | - | - | -
Cc1ccc(NC(=O)CSc2nc3cc(C)[nH]c3c(=O)[nH]2)c(Br)c1 | . | . | . | . | - | ?
CC(C)NC(=O)Cn1c(SCC(=O)NC2CCCC2)nc2ccccc21 | - | - | - | - | - | -
O=C(CSc1ccc2c(c1)OCCO2)c1ccc2c(c1)CCC2 | . | . | . | . | - | ?
Cc1cc(C)n(-c2ccc(CSc3cccc[n+]3[O-])cc2)n1 | . | . | . | . | - | -
O=C(/C=C/c1ccc(Cl)cc1)c1ccc(O)cc1 | . | . | . | . | - | ?
CC(NC(=O)/C(C#N)=C\c1cccc(Oc2ccccc2)c1)c1ccccc1 (stereo not given) | . | . | . | . | - | -
